Experimental data reported in PubChem BioAssay (NCI).
The panel holds about 83,000 compounds, 20% with a hit somewhere; the sample as a whole holds those more often.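 Negative percent growth values reflect cell death: -40 means 40% of the cells present at the start died, and -100 means all died.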 Unmarked numbers belong to inactive results. Calls of active or inactive are those of the source. Rule for the calls: active = growth percent below 10; inactive = the rest.

Columns and labels:
Assay in all cases: NCI-60 one-dose screen, 48 h (100 = growth as untreated, 0 = no growth, -100 = all killed)
Conditions in all cases: 10 µM unless noted
[1] = test system: HCT-15 colon
[2] = test system: HT29 colon
[3] = test system: SNB-75 CNS
[4] = test system: SNB-19 CNS
[5] = test system: U251 CNS
[6] = test system: PC-3 prostate
[7] = test system: UACC-62 melanoma
[8] = test system: LOX IMVI melanoma
[9] = test system: SK-MEL-28 melanoma
[10] = test system: EKVX NSCLC
[11] = test system: SN12C renal
[12] = test system: UO-31 renal
[13] = test system: TK-10 renal
[14] = test system: ACHN renal
[15] = test system: CAKI-1 renal
[16] = test system: CCRF-CEM leukemia
[17] = test system: MOLT-4 leukemia
[18] = test system: SK-MEL-5 melanoma
[19] = test system: SK-MEL-2 melanoma
[20] = test system: A498 renal

Structure (SMILES)	growth [1]	growth [2]	growth [3]	growth [4]	growth [5]	growth [6]	growth [7]	growth [8]	growth [9]	growth [10]	growth [11]	growth [12]	growth [13]	growth [14]	growth [15]	growth [16]	growth [17]	growth [18]	growth [19]	growth [20]
NS(=O)(=O)c1ccc(-n2cc(-c3cccc(NC(=O)c4ccc(N5CCOCC5)c(C(F)(F)F)c4)c3)nn2)cc1	39.3%	61%	65.2%	62.9%	54.2%	23.5%	30.5%	9.34% (active)	54.7%	74.1%	43.9%	26.7%	98.6%	43.5%	51.1%	20.3%	11%			
N#Cc1cnc2ccc(-c3cnc(N)nc3)cc2c1N1CCc2cc(F)c(Cl)cc21	4.26% (active)	11.4%		12.2%	10.3%	2.78% (active)	-17.2% (active)	2.73% (active)	7.06% (active)	-7.03% (active)	15%	-6.05% (active)	-20.5% (active)	7.59% (active)	5.2% (active)	5.74% (active)	0.22% (active)	-92.3% (active)	-32.5% (active)	-49.7% (active)
CNC(=O)c1cc(Oc2ccc3nc(NC(=O)c4cc(N5CCOCC5)cc(C(F)(F)F)c4)sc3c2)ccn1	58.9%	62.3%	71.6%	92.9%	72.3%	46.7%	72.4%	83.5%	81.1%	70.7%	83.1%	87.8%	92.3%	87.9%	82.2%	67.3%	65.5%			
Cc1[nH]c(C(=O)Nc2ccccc2OCc2cccc(C(=O)N3CCC[C@@H](N)C3)c2)c(Cl)c1Cl	-78.6% (active)	-71.9% (active)		-84.4% (active)	-83.9% (active)	-88.9% (active)	-90.8% (active)	-90% (active)	-84.6% (active)	-93.4% (active)	-79.4% (active)	-89.5% (active)	-90.2% (active)	-96.4% (active)	-92.8% (active)	-26.6% (active)	-55.2% (active)	-97.7% (active)	-74.1% (active)	56.2%
Cc1ccc2c(c1)C(=O)/C(=C/c1cccc(F)c1)S2	100%	104%	106%	96.9%	101%	86.4%	83.7%	114%	101%	98.5%	101%	88.4%	123%	102%	85.8%	104%	106%			
COc1ccc(-n2c(SCc3nnc(NC(=O)c4ccc(Br)cc4)s3)nc3cc(OC)c(OC)cc3c2=O)cc1	85.1%	104%	93.4%	89.6%	86.3%	87.9%	91.4%	90.5%	88.7%	91.1%	91%	84.2%		97.5%	83.8%	90.9%	105%	91.8%		
C=C(C=O)[C@@H]1CC[C@]2(COC(C)=O)CC[C@]3(C)C(CC[C@@H]4[C@@]5(C)CC[C@H](OC(C)=O)C(C)(C)[C@@H]5CC[C@]43C)[C@@H]12 (stereo not given in full)	-42.7% (active)	4.87% (active)		5.36% (active)	-50.7% (active)	6.79% (active)	-15.7% (active)	-83.6% (active)	-42.8% (active)	12.9%	1.13% (active)	-94% (active)	35.5%	-54.3% (active)	-14.9% (active)	10.9%	-18.1% (active)	-96.9% (active)	-28% (active)	-41% (active)
